The values that follow come from PubChem BioAssay (NCATS).

Assay [1] deals with Glucocorticoid receptor (Homo sapiens) (UniProt P04150). The assay can be described thus: qHTS assay for small molecule agonists of glucocorticoid receptor signaling (AID 588532; active = well fitted curve in the direction sought with a large enough effect in the signal ratio, with a control signal flat; the % refers to the signal ratio;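 note: 100% = dexamethasone at 0.1 µM and 0% = DMSO only wells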). The settings on record: HeLa MMTV-bla, beta-lactamase ratio, agonist, 18 h; activation: stronger effect = higher value, percent of dexamethasone control, DMSO zero. The method in brief:
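Cells were plated and rested 3-5 h at 37 C, compounds were added in titration and incubated 18 h, then CCF4 substrate was loaded for 2 h at RT before reading blue/green fluorescence. EC50 came from Hill-equation fitting.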
A general note: qHTS replaces the single test concentration by a dilution series.

Assay [2] deals with Peroxisome proliferator-activated receptor delta (Homo sapiens) (UniProt Q03181). The assay can be described thus: qHTS assay for small molecule agonists of peroxisome proliferator-activated receptor delta signaling (AID 588534).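 Note: 0% = DMSO basal wells and 100% = positive control agonist at 10 µM.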 The method in brief: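 Titration series tested in agonist mode on beta-lactamase reporter cells; 18 hrs at 37 C after a 5 hr pre-incubation. Readout: CCF4 fluorescence, 2 hrs RT. Hill equation gives EC50 and maximal response.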

A short description of assay [3]: qHTS assay for small molecule antagonists of peroxisome proliferator-activated receptor delta signaling (AID 588535; active = well fitted inhibition curve with a large enough effect in the signal ratio, with a control signal flat, not every such curve was filed as active; the % refers to the signal ratio;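 for max response: cells co-treated with a PPAR-delta agonist as stimulator during compound exposure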). The note with it: HEK293T PPARd-UAS-bla, beta-lactamase FRET ratio, 18 h; 460 nm channel. The method in brief: (§1)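 Beta-lactamase reporter read-out (405 nm excitation, 460/530 nm emission) after CCF4 loading for 2 hrs at RT. HEK293T PPAR-delta-UAS-bla cells, 2% charcoal/dextran FBS, compounds for 18 hrs at 37 C. Hill fit gave IC50 and efficacy.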

Assay [4] has as its target Peroxisome proliferator-activated receptor delta (Homo sapiens) (UniProt Q03181). Described as above. The method in brief: as §1
Assay [5] has as its target Peroxisome proliferator-activated receptor gamma (Homo sapiens) (UniProt P37231). The assay can be described thus: qHTS assay for small molecule agonists of peroxisome proliferator-activated receptor gamma signaling (AID 588536; active = well fitted curve in the direction sought with a large enough effect in the signal ratio, with a control signal flat, not every such curve was filed as active; the % refers to the signal ratio;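 note: 0% = DMSO basal wells and 100% = rosiglitazone at 2 µM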). Put shortly: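 Cells were plated and held 6–6.5 h at 37 C, then compounds were added as a titration series. After a further 16 h, CCF4 dye was loaded for 2 h at room temperature and emission at 460/530 nm recorded.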

For assay [6] the target is unchanged. The assay can be described thus: qHTS assay for small molecule antagonists of peroxisome proliferator-activated receptor gamma signaling (AID 588537; active = well fitted inhibition curve with a large enough effect in the signal ratio, with a control signal flat, not every such curve was filed as active; the % refers to the signal ratio;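 note: reporter cells co-stimulated with 50 nM rosiglitazone agonist during compound treatment; % of control where 0% means no effect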). Put shortly:
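Read-out: CCF4 fluorescence (ex 405, em 460/530 nm) after 2 h at RT. Cells were HEK293 carrying a UAS-bla reporter and treated 16 h at 37 C with compound plus rosiglitazone (50 nM final). Normalized to rosiglitazone and DMSO.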

In assay [7] the target is Vitamin D3 receptor (Homo sapiens) (UniProt P11473). The assay can be described thus: qHTS assay for small molecule antagonists of vitamin D receptor signaling (AID 588541).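 Note: receptor activated by calcitriol during compound treatment; series mostly up to about 77 µM; % is set by controls: 0 for no effect and ±100 for the full control effect.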 The method in brief: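 VDR-UAS-bla HEK293T cells in 2% charcoal-stripped FBS were stimulated with 1-alpha,25-dihydroxyvitamin D3 (3 nM final) plus compound for 16 h at 37 C. The beta-lactamase CCF4 readout was normalized to 50 nM agonist and DMSO, and Hill fits gave IC50.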

For assay [8] the target is unchanged. Put plainly: qHTS assay for small molecule agonists of vitamin D receptor signaling (AID 588543).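 Note: 0% = DMSO basal and 100% = reference agonist control.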 The method in brief:
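Agonist-mode beta-lactamase reporter: HEK293T VDR-UAS-bla cells in charcoal-stripped 2% FBS, compound series 16 h 37 C, CCF4 2 h RT. EC50 from Hill fit, scaled against DMSO and 50 nM calcitriol control.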

The nature of assay [9]: qHTS assay for small molecule agonists of retinoid X receptor alpha signaling (AID 588544).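 For activation: 0% = DMSO basal wells and 100% = reference agonist.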 The settings on record: HEK293T RXRa-UAS-bla, beta-lactamase reporter, 18 h; 530 nm emission.
In assay [10] the target is Retinoic acid receptor RXR-alpha (Homo sapiens) (UniProt P19793). The assay is described as above.
Assay [11] addresses Thyroid hormone receptor beta (Homo sapiens) (UniProt P10828). The assay can be described thus: qHTS assay for small molecule agonists of thyroid hormone receptor beta signaling (AID 588545).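 Note: 0% = DMSO only and 100% = 10 nM T3.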 Put shortly:
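Stimulation of a TR-driven beta-lactamase reporter was quantified in GripTite HEK 293 cells. Compound series ran for 18 hrs; curves were normalized to T3 and DMSO controls and fitted to yield EC50.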

Assay [12] is described as follows: qHTS assay for small molecule antagonists of retinoid X receptor alpha signaling (AID 588546; active = well fitted inhibition curve with a large enough effect in the signal ratio, with a control signal flat, not every such curve was filed as active; the % refers to the signal ratio;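 note: cells stimulated with 9-cis-retinoic acid as agonist; % is set by controls: 0 for no effect and ±100 for the full control effect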). The settings on record: HEK293T RXRa-UAS-bla, beta-lactamase ratio, antagonist mode; measured here: W530 green channel, cytotoxicity proxy. Put shortly:
(§2)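 Beta-lactamase reporter inhibition, read as CCF4 fluorescence ratio (ex 405, em 460/530 nm) after 2 h at RT. HEK293T UAS-bla cells, 2500/well, were stimulated with 9-cis-RA at 500 or 100 nM final alongside test compound for 18 h at 37 C.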

In assay [13] the target is Thyroid hormone receptor beta (Homo sapiens) (UniProt P10828). The assay can be described thus: qHTS assay for small molecule antagonists of thyroid hormone receptor beta signaling (AID 588547; active = well fitted inhibition curve with a large enough effect in the signal ratio, with a control signal flat, not every such curve was filed as active; the % refers to the signal ratio;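 note: cells stimulated with 0.4 nM T3 agonist during compound exposure; series mostly up to about 77 µM; % is set by controls: 0 for no effect and ±100 for the full control effect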). The note with it: TR-UAS-bla HEK293, beta-lactamase ratio, antagonist mode, 18 h. Put shortly:
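TR-UAS-bla GripTite HEK293 cells in 2% charcoal/dextran FBS medium; compounds 0.59 nM to 92 uM with T3 at 0.4nM final, 18 h at 37 C. Beta-lactamase read by CCF4 fluorescence (460/530 nm); Hill fits gave IC50 and efficacy.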

Assay [14] can be described thus: qHTS assay for small molecule agonists of the antioxidant response element (ARE) signaling pathway (AID 651741; active = well fitted activation curve with a large enough effect in the signal ratio; the % refers to the signal ratio; note: % of control where 0% means no effect). The method in brief:
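HepG2 ARE-bla reporter cells, 2,000/well; 5 h settle at 37 C/5% CO2; compound pin transfer (23 nL, DMSO); 16 h at 37 C; LiveBLAzer B/G FRET substrate, 2 h RT; fluorescence intensity read.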

A short description of assay [15]: qHTS assay for small molecule activators of the p53 signaling pathway (AID 651743; active = well fitted activation curve with a large enough effect in the signal ratio, not every such curve was filed as active; the % refers to the signal ratio; note: series mostly up to about 92 µM; % of control where 0% means no effect). The note with it: HCT-116 p53RE-bla, beta-lactamase FRET ratio, 16 h; activation: stronger effect = higher value. The method in brief:
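Reporter: beta-lactamase driven by p53 response elements, stably integrated in HCT-116 cells. Cells seeded at 4,000/well, 5 h preincubation, compound (DMSO) 16 h at 37 C; B/G FRET substrate 2 h RT; fluorescence intensity read.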

Assay [16] concerns the target Peroxisome proliferator-activated receptor alpha (Homo sapiens) (UniProt Q07869). Put plainly: qHTS assay for small molecule agonists of the peroxisome proliferator-activated receptor alpha (PPARalpha) signaling pathway (AID 651778; active = well fitted curve in the direction sought with a large enough effect; an effect the other way counts as inactive or inconclusive; note: % of control where 0% means no effect). The note with it: PathHunter PPARalpha complementation, chemiluminescence, 6 h; max response: stronger effect = higher value. Put shortly: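 Enzyme-fragment complementation assay in which ligand-bound PPARalpha translocates and forms an active enzyme that generates chemiluminescence. Cells were plated overnight, exposed to compound for 6 hr at 37 C, and then given detection reagent for 60 min at room temperature.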

A short description of assay [17]: qHTS assay for small molecule agonists of the antioxidant response element (ARE) signaling pathway measured by Nrf2-dependant transcriptional activity (AID 720636; active = well fitted curve in the direction sought with a large enough effect in the repeat runs; an effect the other way counts as inactive or inconclusive;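 note: HepG2 cells with an ARE-driven luciferase reporter; % of control where 0% means no effect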). Put shortly: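 Nrf2-dependent transcription is measured in ARE-luc HepG2 cells: compound is applied for 16 hr at 37 C after a 6 hr attachment period, and luciferase activity is quantified by luminescence using ONE-Glo.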

A short description of assay [18]: qHTS assay for small molecule agonists of the antioxidant response element (ARE) signaling pathway measured by Nrf2-dependant transcriptional activity - cell viability counter screen (AID 720653; active = well fitted curve in the direction sought with a large enough effect in the repeat runs; an effect the other way counts as inactive or inconclusive; note: % is set by controls: 0 for no effect and ±100 for the full control effect). The note with it: ARE-bla HepG2 viability, CellTiter-Glo ATP luminescence, 16 h; max response: stronger effect = lower value. The method in brief:
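ARE-bla HepG2 cells treated with compounds for 16 h at 37C; this counter screen measures viability as intracellular ATP by CellTiter-Glo luminescence after 30 min at room temperature.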

Assay [19] is described as follows: qHTS assay for cell viability of HEK293 cells (AID 743288; active = well fitted curve in the direction sought with a large enough effect; an effect the other way counts as inactive or inconclusive; note: % is set by controls: 0 for no effect and ±100 for the full control effect; nearly all actives have a fitted effect of over 50% in size). The note with it: ATP luminescence (CellTiter-Glo), 18 h; max response: stronger effect = lower value. Put shortly: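 Readout is luciferase-coupled ATP content (CellTiter-Glo luminescence, 30 min room temperature) as a measure of metabolically competent cells. Parental HEK293 cells were plated 5 h or more before compound addition, then treated 18 h at 37 C.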

Assay [20] has as its target Nuclear receptor subfamily 1 group I member 2 (Rattus norvegicus) (UniProt Q9R1A7). The assay can be described thus: qHTS assay for small molecule activators of the rat pregnane X receptor (rPXR) signaling pathway (AID 651751; call rule not given here; note: 0% is about no effect). The settings on record: rPXR reporter cells, luciferase (One-Glo), 24 h.
A short description of assay [21]: qHTS assay for small molecule activators of the human pregnane X receptor (PXR) signaling pathway (AID 720659; call rule not given here; note: 0% is about no effect).
Assay [22] addresses Glucocorticoid receptor (Homo sapiens) (UniProt P04150). Put plainly: qHTS assay for small molecule antagonists of glucocorticoid receptor signaling (AID 588533; active = well fitted inhibition curve with a large enough effect in the signal ratio, with a control signal flat, not every such curve was filed as active; the % refers to the signal ratio; note: % is set by controls: 0 for no effect and ±100 for the full control effect). The method in brief: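 Antagonist-mode qHTS: compound titrations added to GRE-bla HeLa cells, then dexamethasone 2 nM final; 18 h, 37 C. CCF4 FRET fluorescence normalized to dexamethasone and DMSO; IC50 from Hill fit.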

Assay [23] deals with Retinoic acid receptor RXR-alpha (Homo sapiens) (UniProt P19793). The assay can be described thus: qHTS assay for small molecule antagonists of retinoid X receptor alpha signaling (AID 588546).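 Note: cells stimulated with 9-cis-retinoic acid as agonist; % is set by controls: 0 for no effect and ±100 for the full control effect.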 The note with it: HEK293T RXRa-UAS-bla, beta-lactamase ratio, antagonist mode. The method in brief:
as §2

Assay [24] can be described thus: qHTS assay for small molecule activators of the nuclear factor-kappa B (NF-kB) signaling pathway (AID 651749; active = well fitted activation curve with a large enough effect in the signal ratio; the % refers to the signal ratio; note: series mostly up to about 77 µM; % of control where 0% means no effect). The settings on record: NF-kB-bla ME-180 cells, beta-lactamase FRET ratio, 16 h; activation: stronger effect = higher value. Put shortly: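 NF-kB-bla ME-180 cells, 2,000/well; 23 nL compound or DMSO pinned; 16 hr, 37C/5% CO2; beta-lactamase FRET read-out.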
A short description of assay [25]: qHTS assay for cell viability of the p53RE-bla HCT-116 cell line (AID 743292; active = well fitted curve in the direction sought with a large enough effect; an effect the other way counts as inactive or inconclusive; note: % is set by controls: 0 for no effect and ±100 for the full control effect; nearly all actives have a fitted effect of over 55% in size). The method in brief: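 ATP-based luminescence, 16 h compound exposure at 37 C, p53RE-bla HCT-116 cells at 4,000/well.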

Inconclusive results are not listed. Calls of active or inactive are those of the source. Unless noted, calls come from the whole dose curve.

Chain of Thyroid hormone receptor beta (Homo sapiens) (P10828 whole entry, looked up): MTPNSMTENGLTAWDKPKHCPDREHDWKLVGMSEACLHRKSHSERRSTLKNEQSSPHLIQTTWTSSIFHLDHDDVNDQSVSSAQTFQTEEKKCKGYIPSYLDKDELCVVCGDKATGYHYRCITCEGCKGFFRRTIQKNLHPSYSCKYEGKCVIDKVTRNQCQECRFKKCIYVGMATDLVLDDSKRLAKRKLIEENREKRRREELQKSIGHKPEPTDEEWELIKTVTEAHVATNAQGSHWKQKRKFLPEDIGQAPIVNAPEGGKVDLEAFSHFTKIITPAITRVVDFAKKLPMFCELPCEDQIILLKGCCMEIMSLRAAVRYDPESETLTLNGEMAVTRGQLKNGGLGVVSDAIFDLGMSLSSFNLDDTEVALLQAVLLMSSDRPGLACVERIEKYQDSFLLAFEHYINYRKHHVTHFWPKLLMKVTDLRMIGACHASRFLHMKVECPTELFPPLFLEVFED
Chain of Glucocorticoid receptor (Homo sapiens) (P04150 whole entry, looked up): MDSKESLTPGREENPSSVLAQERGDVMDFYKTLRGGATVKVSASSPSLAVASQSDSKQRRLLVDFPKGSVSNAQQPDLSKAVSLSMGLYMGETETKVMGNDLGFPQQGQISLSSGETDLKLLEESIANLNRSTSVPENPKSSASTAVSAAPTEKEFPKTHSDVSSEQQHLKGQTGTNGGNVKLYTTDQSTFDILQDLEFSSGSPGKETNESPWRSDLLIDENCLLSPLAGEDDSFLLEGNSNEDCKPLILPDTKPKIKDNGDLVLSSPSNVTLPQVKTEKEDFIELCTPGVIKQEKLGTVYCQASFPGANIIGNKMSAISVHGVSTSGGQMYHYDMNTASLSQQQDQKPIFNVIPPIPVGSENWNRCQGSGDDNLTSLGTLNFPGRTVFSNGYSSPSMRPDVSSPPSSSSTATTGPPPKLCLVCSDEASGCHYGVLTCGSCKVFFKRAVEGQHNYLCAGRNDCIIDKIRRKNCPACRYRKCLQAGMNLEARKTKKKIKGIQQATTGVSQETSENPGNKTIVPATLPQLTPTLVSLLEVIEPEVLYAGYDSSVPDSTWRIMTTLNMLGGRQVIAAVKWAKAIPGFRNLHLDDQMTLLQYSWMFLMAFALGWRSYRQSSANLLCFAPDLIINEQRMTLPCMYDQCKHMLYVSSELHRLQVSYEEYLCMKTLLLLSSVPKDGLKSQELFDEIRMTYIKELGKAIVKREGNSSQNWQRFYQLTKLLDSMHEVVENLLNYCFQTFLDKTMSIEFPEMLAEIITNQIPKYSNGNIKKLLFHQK
Chain of Retinoic acid receptor RXR-alpha (Homo sapiens) (P19793 whole entry, looked up): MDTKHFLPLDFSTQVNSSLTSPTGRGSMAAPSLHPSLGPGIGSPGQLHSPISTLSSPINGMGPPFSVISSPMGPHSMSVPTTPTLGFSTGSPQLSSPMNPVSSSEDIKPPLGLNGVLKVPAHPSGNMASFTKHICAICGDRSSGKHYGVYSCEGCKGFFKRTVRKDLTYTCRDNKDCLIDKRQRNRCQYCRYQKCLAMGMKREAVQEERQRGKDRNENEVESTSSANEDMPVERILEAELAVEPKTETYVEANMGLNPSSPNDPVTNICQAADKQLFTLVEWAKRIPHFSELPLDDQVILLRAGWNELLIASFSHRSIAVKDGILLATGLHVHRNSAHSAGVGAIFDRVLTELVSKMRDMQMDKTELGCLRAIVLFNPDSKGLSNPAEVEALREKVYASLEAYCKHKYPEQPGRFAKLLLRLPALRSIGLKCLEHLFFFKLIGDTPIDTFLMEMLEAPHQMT
Chain of Peroxisome proliferator-activated receptor gamma (Homo sapiens) (P37231 whole entry, looked up): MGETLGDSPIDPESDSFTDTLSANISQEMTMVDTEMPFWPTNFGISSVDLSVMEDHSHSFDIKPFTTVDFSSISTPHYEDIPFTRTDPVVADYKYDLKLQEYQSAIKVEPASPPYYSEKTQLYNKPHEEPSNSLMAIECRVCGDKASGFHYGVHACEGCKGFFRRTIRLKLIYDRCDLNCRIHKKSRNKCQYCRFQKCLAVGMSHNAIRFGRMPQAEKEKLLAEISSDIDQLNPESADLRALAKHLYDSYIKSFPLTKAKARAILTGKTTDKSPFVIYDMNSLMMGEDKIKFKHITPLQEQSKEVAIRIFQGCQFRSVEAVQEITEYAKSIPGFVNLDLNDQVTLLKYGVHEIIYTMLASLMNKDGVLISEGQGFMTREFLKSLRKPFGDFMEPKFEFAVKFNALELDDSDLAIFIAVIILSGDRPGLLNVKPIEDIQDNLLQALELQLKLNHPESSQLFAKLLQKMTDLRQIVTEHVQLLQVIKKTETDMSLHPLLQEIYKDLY
Chain of Peroxisome proliferator-activated receptor delta (Homo sapiens) (Q03181 whole entry, looked up): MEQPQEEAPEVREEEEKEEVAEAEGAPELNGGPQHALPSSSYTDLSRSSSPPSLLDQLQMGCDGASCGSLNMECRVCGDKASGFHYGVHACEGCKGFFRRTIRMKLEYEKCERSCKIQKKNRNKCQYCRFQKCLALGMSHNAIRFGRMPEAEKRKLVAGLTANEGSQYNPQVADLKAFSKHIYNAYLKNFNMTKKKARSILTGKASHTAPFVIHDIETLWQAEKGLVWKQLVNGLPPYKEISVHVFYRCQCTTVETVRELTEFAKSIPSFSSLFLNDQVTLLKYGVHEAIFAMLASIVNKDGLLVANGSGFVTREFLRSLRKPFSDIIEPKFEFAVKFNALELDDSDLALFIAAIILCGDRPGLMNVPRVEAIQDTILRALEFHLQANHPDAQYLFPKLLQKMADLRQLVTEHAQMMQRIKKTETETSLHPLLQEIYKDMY
Chain of Vitamin D3 receptor (Homo sapiens) (P11473 whole entry, looked up): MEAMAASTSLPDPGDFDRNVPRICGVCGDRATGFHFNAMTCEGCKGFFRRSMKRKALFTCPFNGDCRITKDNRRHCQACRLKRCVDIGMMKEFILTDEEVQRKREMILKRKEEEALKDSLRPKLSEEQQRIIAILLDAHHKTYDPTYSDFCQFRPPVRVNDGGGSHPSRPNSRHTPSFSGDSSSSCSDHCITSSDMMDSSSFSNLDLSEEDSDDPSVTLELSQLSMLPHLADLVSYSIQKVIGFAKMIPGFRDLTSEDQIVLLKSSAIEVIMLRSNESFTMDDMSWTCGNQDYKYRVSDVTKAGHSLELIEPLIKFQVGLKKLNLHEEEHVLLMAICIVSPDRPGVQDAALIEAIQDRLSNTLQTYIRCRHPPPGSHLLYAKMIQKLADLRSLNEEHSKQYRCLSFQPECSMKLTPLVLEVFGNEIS
Chain of Nuclear receptor subfamily 1 group I member 2 (Rattus norvegicus) (Q9R1A7 whole entry, looked up): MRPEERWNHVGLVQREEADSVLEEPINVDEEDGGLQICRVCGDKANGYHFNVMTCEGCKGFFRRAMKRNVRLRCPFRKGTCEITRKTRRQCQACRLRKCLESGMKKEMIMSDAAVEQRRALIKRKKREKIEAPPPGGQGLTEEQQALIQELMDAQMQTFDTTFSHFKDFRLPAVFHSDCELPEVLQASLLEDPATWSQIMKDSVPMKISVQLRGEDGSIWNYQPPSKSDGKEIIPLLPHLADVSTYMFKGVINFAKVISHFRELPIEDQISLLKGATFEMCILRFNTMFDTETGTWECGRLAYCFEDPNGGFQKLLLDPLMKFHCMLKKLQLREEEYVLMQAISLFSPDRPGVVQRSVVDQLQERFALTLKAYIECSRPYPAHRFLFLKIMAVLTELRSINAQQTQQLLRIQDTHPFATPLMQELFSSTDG
Chain of Peroxisome proliferator-activated receptor alpha (Homo sapiens) (Q07869 whole entry, looked up, the tested form may be a part): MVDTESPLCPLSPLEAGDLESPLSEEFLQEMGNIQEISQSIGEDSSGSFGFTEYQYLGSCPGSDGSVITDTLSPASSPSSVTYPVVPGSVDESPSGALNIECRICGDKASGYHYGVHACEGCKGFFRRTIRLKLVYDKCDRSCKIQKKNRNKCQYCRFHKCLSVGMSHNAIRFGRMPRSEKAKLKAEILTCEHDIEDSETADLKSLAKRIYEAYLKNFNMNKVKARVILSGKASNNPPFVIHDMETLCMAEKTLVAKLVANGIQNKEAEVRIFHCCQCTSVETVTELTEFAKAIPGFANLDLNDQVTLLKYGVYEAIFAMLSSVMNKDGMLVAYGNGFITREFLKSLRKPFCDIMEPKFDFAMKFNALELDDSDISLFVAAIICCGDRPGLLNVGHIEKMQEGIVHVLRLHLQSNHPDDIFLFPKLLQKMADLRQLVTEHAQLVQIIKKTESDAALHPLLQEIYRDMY

For `COP(=O)(NC(C)=O)SC` (centres undefined), the activation in assay [1] was -2.58% (inactive); in [15], -0.529% (inactive). Also, the outcome in assay [2], in [8] and in assay [21] was inactive. Also, the max response was -7.01% in assay [3]; 4.58% in assay [9]; 3.46% in assay [12]; -0.657% (inactive) in assay [16]; -8.51% (inactive) in [18]; -8.22% (inactive) in [19]. Also, the max response in [20] was -1.19% (inactive). In addition, the Potency result in [4], in [5], in [6], in assay [7], in assay [10] and in assay [11] was “inactive” each time. For the same compound, the Potency entry in [14] and in assay [17] was “inactive” each time. For the same compound, in assay [13], the activity change % (negative = inhibition) was -13.5% (inactive).
`CCOP(=S)(Oc1cnc(C(C)(C)C)nc1)OC(C)C` (centres undefined): the activation in assay [1] was 2.58% (inactive); in assay [15] it was -2.32% (inactive); in assay [24], -0.139% (inactive). Also, the Potency entry in assay [22], in [4], in assay [5], in assay [6], in assay [7] and in assay [10] was “inactive” throughout. For the same compound, the Potency result in assay [11], in assay [17] and in [25] was “inactive” throughout. Further, the compound was classed as inactive in assay [2] and in assay [8]. The max response in assay [3] is -24.6%; in assay [9] it was -5.29%; in assay [12], 10.2%; in assay [23] it was 1.44% (inactive); in [16] it was -0.258% (inactive); in assay [18] it was -5.89% (inactive). Besides, the max response in assay [19] was -6.73% (inactive); in assay [20], 6.76% (inactive). Besides, the activity change % (negative = inhibition) in [13] is 4.48% (inactive).
